This passage reports composite z-score, composite Z-score and z-score results from PubChem BioAssay.

For one test, the target named is Albumin (Bos taurus) (UniProt P02769). The test is described as follows: bovine serum albumin binders on microarray, profiling panel, artefact control for SMM control protein annotation, biochemical, small-molecule microarray, Alexa647 label, 635/667 nm fluorescence (AID 1118).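 Note: score merges 667 nm emission intensity and signal-to-noise per printed compound spot.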 Conditions: BSA-A647 binding, fluorescence 635 nm, higher = more signal.
Test [1] in a line: small-molecule microarray binders of probe aXIP, primary screen, biochemical, NeuroSMM set, 635/667 nm fluorescence (AID 1119).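 Note: probe is the protein aXip251-270 applied at 1 µg/mL to compound-printed slides; binding of probe to printed compounds measured as 667 nm fluorescence plus signal to noise.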 Conditions: higher = more signal, called active from +8 up or from −8 down.
Test [2] can be described thus: small-molecule binders of probe aNOTCH3, primary screen, biochemical, small-molecule microarray, 635/667 nm fluorescence (AID 1120).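 Note: probe is a biotin-tagged antibody raised against NOTCH3 rather than NOTCH3 protein; score merges spot fluorescence near 667 nm with spot signal to noise.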 Conditions: higher = more signal.
Test [3] in a line: small-molecule binders of probe aNOTCH2, primary screen, biochemical, small-molecule microarray, 635/667 nm fluorescence (AID 1121).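 Note: score merges feature fluorescence read at 667 nm with its signal to noise.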 Conditions: higher = more signal.
In test [4] the target is Carbonic anhydrase 2 (Homo sapiens) (UniProt P00918). The test is described as follows: CAII small-molecule binders, profiling panel, biochemical, small-molecule microarray, Alexa647-labelled CAII (AID 1122). Conditions: CAII-A647 binding fluorescence, higher = more signal.
A short description of test [5]: COS7 lysate on small-molecule microarray, probe aHis, 635 nm (AID 1123).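 Note: z-score combines 667nm fluorescence intensity with signal-to-noise per printed compound spot.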 Conditions: COS7 cell lysate, fluorescence, higher = more signal.
Test [6] in a line: compound binding in COS7 lysate, probe aLAP1, primary screen, cell lysate, small-molecule microarray (AID 1124).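 Note: lysate comes from COS7 cells expressing LAP1 and is applied at 0.3 µg/mL; score merges spot fluorescence near 667 nm with signal-to-noise over triplicate slides.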 Conditions: probe aLAP1, fluorescence, higher = more signal.
For the next test, the system named is Sam68 (KHDRBS1). The test is described as follows: Sam68 small-molecule binders, primary screen, biochemical, small-molecule microarray, 635 nm fluorescence (AID 1125).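 Note: score merges 667 nm channel intensity with signal to noise over triplicate slides.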 Conditions: small-molecule microarray binding, higher = more signal.
For test [7], the system named is Chordin-like protein 2 (CHRDL2). Briefly: CHRDL2 small-molecule binders, primary screen, biochemical, small-molecule microarray, 635 nm fluorescence (AID 1126).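 Note: printed compound slides probed with Chrdl2 protein at 4 µg/mL for 1 h at 4 C; score merges 667 nm emission intensity with signal to noise over three replicate slides.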 Conditions: small-molecule microarray binding, fluorescence 635 nm; higher = more signal.
In test [8] the target is Concanavalin-A (Canavalia ensiformis) (UniProt P02866). Briefly: ConA small-molecule binders, primary screen, artefact control for SMM control protein annotation, biochemical, small-molecule microarray, Alexa647 label, 635 nm (AID 1127).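 Note: z combines 667 nm emission intensity with signal-to-noise across three replicate slides.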 Conditions: ConA-A647 binding fluorescence, higher = more signal.
Test [9] in a line: anti-His antibody binders, primary screen, artefact control for SMM control protein annotation, biochemical, small-molecule microarray, 635 nm fluorescence (AID 1128).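 Note: score merges feature fluorescence with signal-to-noise for each printed compound spot.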 Conditions: anti-His Alexa647 antibody binding, higher = more signal.
Test [10] has as its system Human papillomavirus type 1a E7 protein (residues 1-88). Briefly: HPV1a E7 small-molecule binders, primary screen, biochemical, small-molecule microarray, residues 1-88, 635 nm (AID 1129). Conditions: small-molecule microarray binding, fluorescence 635 nm; higher = more signal.
For test [11], the target named is Focal adhesion kinase 1 (Homo sapiens) (UniProt Q05397). Briefly: small-molecule microarray binders of FAK, primary screen, biochemical, 635/667 nm fluorescence, BSA, DTT (AID 1130).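 Note: composite of spot emission at 667 nm and signal to noise over triplicate slides.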 Conditions: PTK2 binding, 635 nm fluorescence, higher = more signal.
In test [12] the test system is Fibrinogen (Alexa647-labelled). Briefly: fibrinogen binders on compound microarrays, profiling panel, artefact control for SMM control-protein annotation, biochemical, small-molecule microarray, 635/667 nm fluorescence (AID 1131).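 Note: z-score merges 667 nm fluorescence with per-spot signal-to-noise over triplicate slides.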 Conditions: fibrinogen-A647 binding fluorescence, higher = more signal.
Test [13] concerns the target Follistatin (Homo sapiens) (UniProt P19883). The test is described as follows: follistatin binders on small-molecule microarrays, primary screen, biochemical, small-molecule microarray, 635/667 nm fluorescence (AID 1132). Conditions: FST binding, 635 nm fluorescence, higher = more signal.
The target in test [14] is Fibroblast growth factor 2 (Homo sapiens) (UniProt P09038). Briefly: FGF2 binders on small-molecule microarrays, primary screen, biochemical, small-molecule microarray, 635/667 nm fluorescence (AID 1133). Conditions: small-molecule microarray binding, FGF2, fluorescence 635/667; higher = more signal.
A short description of test [15]: mitochondrial membrane potential change in A549 cells, profiling panel, cell-based, JC-1 fluorescence, basal, 24 h, 100 nL (AID 1138).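 Note: A549 lung adenocarcinoma cells under basal conditions with no added stimulus; test concentration not given here.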 Conditions: higher = more signal.
Another test deals with Lefty1. Briefly: Lefty1 binders on small-molecule microarrays, primary screen, biochemical, small-molecule microarray, 635/667 nm fluorescence (AID 1139). Conditions: small-molecule microarray binding, fluorescence 635/667; higher = more signal.
In test [16] the test system is wheat germ agglutinin (Triticum aestivum), Alexa647-labelled. Briefly: wheat germ agglutinin binders on compound microarrays, profiling panel, artefact control for SMM control-protein annotation, biochemical, small-molecule microarray, 635/667 nm fluorescence (AID 1140).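 Note: score merges 667 nm feature emission with signal to noise over triplicate slides.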 Conditions: WGA-A647 binding, 635 nm fluorescence, higher = more signal.
The target of test [17] is Luciferin 4-monooxygenase (Photinus pyralis) (UniProt P08659). Briefly: firefly luciferase enzyme inhibitors, primary screen, biochemical, luminescence, purified enzyme, 2006 set (AID 1141).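 Note: cell-free assay with purified firefly luciferase at 100 ng per well in PBS; test concentration not given here.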 Conditions: SteadyGlo luminescence, 30 min, higher = more signal, called active from +8 up or from −8 down.

Structures are written as SMILES. Activity calls are given as the source filed them.

Sequence of Albumin (Bos taurus) (P02769 whole entry, looked up): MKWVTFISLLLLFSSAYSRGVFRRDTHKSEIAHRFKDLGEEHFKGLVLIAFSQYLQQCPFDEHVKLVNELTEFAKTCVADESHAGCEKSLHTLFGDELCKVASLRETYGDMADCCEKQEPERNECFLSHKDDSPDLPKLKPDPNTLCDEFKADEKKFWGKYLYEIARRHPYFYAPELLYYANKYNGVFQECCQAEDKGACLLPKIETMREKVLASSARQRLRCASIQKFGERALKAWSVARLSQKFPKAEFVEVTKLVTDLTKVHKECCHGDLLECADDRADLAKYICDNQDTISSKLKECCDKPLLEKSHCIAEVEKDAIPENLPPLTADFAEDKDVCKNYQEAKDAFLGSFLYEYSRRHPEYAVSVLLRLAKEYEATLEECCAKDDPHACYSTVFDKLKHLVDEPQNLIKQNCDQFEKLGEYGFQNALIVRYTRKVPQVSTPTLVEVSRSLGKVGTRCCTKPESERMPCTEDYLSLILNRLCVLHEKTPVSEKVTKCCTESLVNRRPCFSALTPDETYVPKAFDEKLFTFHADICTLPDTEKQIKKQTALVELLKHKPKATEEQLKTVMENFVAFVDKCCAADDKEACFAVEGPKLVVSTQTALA
Sequence of Follistatin (Homo sapiens) (P19883 whole entry, looked up): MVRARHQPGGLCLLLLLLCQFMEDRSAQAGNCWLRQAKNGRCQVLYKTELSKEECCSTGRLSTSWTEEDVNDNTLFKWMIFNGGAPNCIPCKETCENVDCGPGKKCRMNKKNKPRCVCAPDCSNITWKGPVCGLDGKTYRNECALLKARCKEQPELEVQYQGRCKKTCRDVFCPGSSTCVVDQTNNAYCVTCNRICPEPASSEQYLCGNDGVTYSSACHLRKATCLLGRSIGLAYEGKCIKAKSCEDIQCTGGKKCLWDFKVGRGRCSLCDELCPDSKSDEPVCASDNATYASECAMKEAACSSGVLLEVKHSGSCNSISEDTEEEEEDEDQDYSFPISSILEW
Sequence of Luciferin 4-monooxygenase (Photinus pyralis) (P08659 whole entry, looked up): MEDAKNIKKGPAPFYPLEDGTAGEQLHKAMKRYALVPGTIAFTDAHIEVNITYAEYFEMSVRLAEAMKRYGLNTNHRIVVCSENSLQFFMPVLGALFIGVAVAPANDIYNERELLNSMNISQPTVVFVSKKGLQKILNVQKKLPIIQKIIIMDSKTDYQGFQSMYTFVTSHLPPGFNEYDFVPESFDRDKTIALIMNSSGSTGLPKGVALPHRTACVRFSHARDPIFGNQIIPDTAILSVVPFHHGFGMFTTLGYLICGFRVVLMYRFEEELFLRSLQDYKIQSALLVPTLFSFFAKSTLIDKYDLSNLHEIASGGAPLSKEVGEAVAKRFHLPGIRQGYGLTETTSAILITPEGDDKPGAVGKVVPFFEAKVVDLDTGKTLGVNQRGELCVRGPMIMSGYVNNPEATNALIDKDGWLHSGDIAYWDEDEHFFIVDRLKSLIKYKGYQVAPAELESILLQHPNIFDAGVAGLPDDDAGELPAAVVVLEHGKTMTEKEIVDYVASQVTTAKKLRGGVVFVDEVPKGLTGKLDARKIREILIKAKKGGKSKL
Sequence of Fibroblast growth factor 2 (Homo sapiens) (P09038 whole entry, looked up): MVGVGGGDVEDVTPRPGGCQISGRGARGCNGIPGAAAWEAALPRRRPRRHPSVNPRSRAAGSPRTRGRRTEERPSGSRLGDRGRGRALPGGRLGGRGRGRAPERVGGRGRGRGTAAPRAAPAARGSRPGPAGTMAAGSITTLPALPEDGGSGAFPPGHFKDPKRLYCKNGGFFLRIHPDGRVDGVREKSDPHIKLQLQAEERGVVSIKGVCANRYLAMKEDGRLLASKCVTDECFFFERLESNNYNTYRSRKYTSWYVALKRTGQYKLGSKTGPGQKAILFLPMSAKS
Sequence of Concanavalin-A (Canavalia ensiformis) (P02866 whole entry, looked up): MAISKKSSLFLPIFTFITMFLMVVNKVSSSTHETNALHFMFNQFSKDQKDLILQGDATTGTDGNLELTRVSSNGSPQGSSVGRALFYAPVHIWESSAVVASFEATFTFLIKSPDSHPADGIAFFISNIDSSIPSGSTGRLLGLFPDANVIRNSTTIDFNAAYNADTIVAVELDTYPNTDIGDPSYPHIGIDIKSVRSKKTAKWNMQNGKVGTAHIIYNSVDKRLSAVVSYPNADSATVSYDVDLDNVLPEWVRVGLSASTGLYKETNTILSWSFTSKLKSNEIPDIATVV
Sequence of Focal adhesion kinase 1 (Homo sapiens) (Q05397 whole entry, looked up): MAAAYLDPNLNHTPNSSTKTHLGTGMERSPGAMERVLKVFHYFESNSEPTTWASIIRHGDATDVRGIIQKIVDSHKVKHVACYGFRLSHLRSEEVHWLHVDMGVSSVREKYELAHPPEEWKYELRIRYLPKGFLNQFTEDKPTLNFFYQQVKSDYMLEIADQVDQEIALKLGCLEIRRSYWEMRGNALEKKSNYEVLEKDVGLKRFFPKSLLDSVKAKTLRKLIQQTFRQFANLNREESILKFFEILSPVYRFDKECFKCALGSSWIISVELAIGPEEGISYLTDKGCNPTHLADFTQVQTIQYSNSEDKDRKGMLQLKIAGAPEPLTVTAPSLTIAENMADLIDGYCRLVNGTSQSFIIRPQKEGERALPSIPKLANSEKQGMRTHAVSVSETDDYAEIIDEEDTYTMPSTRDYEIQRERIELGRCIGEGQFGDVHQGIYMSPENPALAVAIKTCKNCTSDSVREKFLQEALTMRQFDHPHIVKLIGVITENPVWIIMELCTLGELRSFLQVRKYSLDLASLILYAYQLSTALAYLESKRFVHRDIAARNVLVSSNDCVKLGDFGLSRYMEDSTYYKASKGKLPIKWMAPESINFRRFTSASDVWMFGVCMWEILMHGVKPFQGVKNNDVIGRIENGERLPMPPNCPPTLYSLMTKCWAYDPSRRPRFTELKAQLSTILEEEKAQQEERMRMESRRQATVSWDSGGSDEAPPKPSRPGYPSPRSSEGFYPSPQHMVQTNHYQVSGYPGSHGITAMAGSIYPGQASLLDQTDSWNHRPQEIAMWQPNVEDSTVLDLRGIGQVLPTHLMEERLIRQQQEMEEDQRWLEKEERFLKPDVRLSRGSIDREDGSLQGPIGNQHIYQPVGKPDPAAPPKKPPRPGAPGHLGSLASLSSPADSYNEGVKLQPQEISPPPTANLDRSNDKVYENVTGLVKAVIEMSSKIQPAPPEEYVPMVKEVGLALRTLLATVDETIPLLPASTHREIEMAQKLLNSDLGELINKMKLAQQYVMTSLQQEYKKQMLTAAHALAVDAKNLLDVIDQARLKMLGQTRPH

On to `CC(C)C(=C=CC[C@H](O)c1ccccc1OCCO)C[C@H](O)c1ccccn1`, for which the composite z-score in the test with Albumin (Bos taurus) was 0.161; in test [2] it was 0.395; in [3], -0.0488; in test [4] it was 0.632; in test [5], 0.559; in test [6], 1.61. For the same molecule, the composite z-score with Sam68 (KHDRBS1) is 0.861; in test [7], -0.161; in [8], -0.0625; in test [9], 1.93; in test [10], 0.958; in [11] it was 0.344. In addition, the composite z-score in test [12] was 0.207; in test [13], 0.476; in test [14], 0.857; in the test on Lefty1 it was 0.649; in test [16] it was 1.33. Further, the composite Z-score in test [1] was 0.41 (inactive). Further, the figures for the z-score in test [15] and in [17] were 0.453 and -0.88 (inactive), respectively.
For the molecule `COCCOC(=O)N1C(=O)[C@@]2(c3cc(C#Cc4ccc(OC)cc4)ccc31)[C@H](C(=O)N1CCN(c3ncccn3)CC1)[C@H]1C(=O)O[C@H](c3ccccc3)[C@H](c3ccccc3)N1[C@@H]2c1ccc(O)cc1`, the composite z-score with Albumin (Bos taurus) is 0.259; in [2], -0.112; in test [3], -0.0277; in test [4], 0.287; in test [5] it was 0.722; in test [6], 0.232. The composite z-score is 0.634 in the test with Sam68 (KHDRBS1); -0.0397 in test [7]; 0.762 in test [8]; 0.136 in [9]; 0.64 in [10]; 1.2 in test [11]. The composite z-score in test [12] is -0.126; in test [13] it was 0.755; in test [14] it was 0.633; with Lefty1, 0.331; in [16], 0.428. Also, the composite Z-score in test [1] was 0.0527 (inactive). Moreover, the z-score is -0.334 in test [15] and -0.938 (inactive) in test [17].
Regarding `CC(=O)NCCCC[C@@H]1NC(=O)[C@H]2C[C@@H](C(=O)NCCCCCC[N+](C)(C)C)[C@@H](c3cccc(OCCO)c3)N2C1=O`, the composite z-score in the test with Albumin (Bos taurus) is 0.0306; in [2], 0.15; in test [3], -0.106; in test [4], 0.607; in [5], 1.19; in [6] it was -0.165. Besides, the composite z-score turned out to be 1.04 in the test on Sam68 (KHDRBS1); 1.45 in test [7]; 0.904 in test [8]; 0.627 in test [9]; 0.614 in [10]; 0.207 in [11]. Further, the composite z-score in test [12] was 0.77; in test [13] it was 1.4; in [14], 1.9; in the test on Lefty1 it was 1.39; in [16] it was 0.656. Moreover, in [1], the composite Z-score was 0.526 (inactive). For the same molecule, the z-score in test [15] is -1.12; in [17], 0.692 (inactive).
As for `CC(C)Cc1ccc(CN2CC[C@@H](NS(=O)(=O)c3ccccc3)C2)cc1`, the composite z-score is -0.623 with Albumin (Bos taurus); -0.187 in test [2]; -0.173 in [3]; -0.114 in test [4]; 0.48 in [5]; 0.0054 in test [6]. The composite z-score is 0.532 in the test on Sam68 (KHDRBS1); 0.449 in [7]; -0.36 in test [8]; 0.441 in test [9]; -0.593 in test [10]; -0.0553 in [11]. For the same molecule, the composite z-score in test [12] was -1.02; in [13] it was 0.797; in test [14], -0.0321; in the test with Lefty1, 0.477; in [16], -0.654. Further, the composite Z-score in test [1] is 0.119 (inactive). Also, the figures for the z-score in [15] and in [17] were -0.641 and 0.826 (inactive), respectively.
For `CN(C)CCCNC(=O)[C@@]1(Cc2ccccc2I)c2ccccc2C(=O)N(Cc2ccccc2C(F)(F)F)[C@H]1c1ccc(CO)cc1`, the composite z-score with Albumin (Bos taurus) was -0.212; in [2], -0.286; in [3], -0.146; in test [4], 0.662; in test [5], 2.4; in test [6], 0.557. Moreover, the composite z-score in the test with Sam68 (KHDRBS1) was 1.02; in test [7], -1.07; in test [8], -0.17; in test [9] it was 0.984; in test [10], 0.794; in test [11], 0.17. For the same molecule, the composite z-score is 0.836 in test [12]; -0.781 in test [13]; -1.16 in test [14]; -0.406 in the test with Lefty1; -0.203 in test [16]. In [1], the composite Z-score was 0.179 (inactive). The z-score in [15] is 0.117; in [17] it was 0.606 (inactive).
